Results reported in PubChem BioAssay AID1159580 (chemical genetic matrix, 2015).
Where “and” joins values, the source holds several entries; their conditions need not be identical. Equal entries are not always repeated. Among all 5,500 compounds or so, about 2,000 (36%) were called active. About 18% were inconclusive and are not listed. Cut-off read from the data, not from the text of the source: active = normalized growth mostly below about 0.91 (no sharp cut-off); inconclusive = no clear call, values can overlap the other calls; inactive = mostly above about 0.92. This is one part of the list.

Assay: chemical genetic growth profiling, strain panel (AID 1159580);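 note: tested at 20 µM; growth read once vehicle control cultures reached saturation at 30 °C; 1 = growth at the plate median or of vehicle wells; lower values mean less growth of the strain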
Conditions: S. cerevisiae deletion strains, growth OD

Measured: normalized growth

O=C(O)c1cc(=O)c2cccc(O)c2[nH]1
inactive: locus YAL013W, strain DEP1, hits give low values 0.999 | locus YAL021C, strain ccr4, hits give low values 0.995 | locus YAL026C, strain drs2, hits give low values 1.03 | locus YAL030W, strain snc1, hits give low values 1.01 | locus YBL061C, strain skt5, hits give low values 1.02 | locus YBR009C, strain hhf1, hits give low values 1 | locus YBR021W, strain FUR4, hits give low values 1.03 | locus YBR023C, strain chs3, hits give low values 1.03 | locus YBR171W, strain sec66, hits give low values 1.03 | locus YBR229C, strain ROT2, hits give low values 0.999 | locus YBR231C, strain swc5, hits give low values 1.01 | locus YBR279W, strain paf1, hits give low values 0.984 | locus YCL011C, strain gbp2, hits give low values 1.02 | locus YCL016C, strain dcc1, hits give low values 1.05 | locus YCL029C, strain bik1, hits give low values 0.953 | locus YCL061C, strain MRC1, hits give low values 1.02 | locus YCL069W, strain vba3, hits give low values 1.01 | locus YCR088W, strain abp1, hits give low values 1.02 | locus YDL005C, strain med2, hits give low values 1.01 | locus YDL035C, strain GPR1, hits give low values 1.02 | locus YDL040C, strain nat1, hits give low values 1 | locus YDL074C, strain BRE1, hits give low values 0.995 | locus YDL101C, strain DUN1, hits give low values 0.988 | locus YDL134C, strain PPH21, hits give low values 1.01 | locus YDL185W, strain tfp1, hits give low values 0.959 | locus YDL192W, strain arf1, hits give low values 0.985 | locus YDR001C, strain nth1, hits give low values 1.01 | locus YDR069C, strain doa4, hits give low values 1.03 | locus YDR101C, strain arx1, hits give low values 0.977 | locus YDR137W, strain rgp1, hits give low values 1.01 | locus YDR150W, strain NUM1, hits give low values 0.97 | locus YDR159W, strain sac3, hits give low values 0.981 | locus YDR162C, strain NBP2, hits give low values 1 | locus YDR195W, strain ref2 1 | locus YDR297W, strain sur2, hits give low values 1.01 | locus YDR318W, strain mcm21, hits give low values 0.981 | locus YDR334W, strain swr1, hits give low values 1.02 | locus YDR335W, strain msn5, hits give low values 1.04 | locus YDR388W, hits give low values 0.995 | locus YDR392W, strain spt3, hits give low values 1.08 | locus YDR502C, strain sam2, hits give low values 0.985 | locus YEL003W, strain gim4, hits give low values 1.01 | locus YEL037C, strain rad23, hits give low values 1.01 | locus YEL061C, strain CIN8 (second series), hits give low values 1.02 | locus YEL061C, strain CIN8, hits give low values 0.993 | locus YER015W, strain faa2, hits give low values 1.02 | locus YER016W, strain bim1, hits give low values 1.04 | locus YER110C, hits give low values 0.974 | locus YER111C, strain swi4, hits give low values 1.01 | locus YER155C, strain BEM2 (second series), hits give low values 1.03 | locus YER155C, strain BEM2, hits give low values 0.998 | locus YER167W, strain BCK2, hits give low values 0.994 | locus YFR010W, strain ubp6, hits give low values 1.01 | locus YGL078C, strain dbp3, hits give low values 0.987 | locus YGL086W, strain mad1, hits give low values 0.993 | locus YGL167C, strain pmr1, hits give low values 1.01 | locus YGL173C, strain kem1, hits give low values 1.01 | locus YGL227W, strain vid30, hits give low values 1.01 | locus YGL240W, strain doc1, hits give low values 0.999 | locus YGL248W, strain PDE1, hits give low values 0.991 | locus YGL253W, strain hxk2, hits give low values 1.03 | locus YGR078C, strain PAC10, hits give low values 0.98 | locus YGR135W, strain pre9, hits give low values 0.986 | locus YGR229C, strain SMI1, hits give low values 1.02 | locus YGR252W, strain gcn5, hits give low values 1.15 | locus YHR013C, strain ard1, hits give low values 1.01 | locus YHR027C, strain rpn1, hits give low values 1.03 | locus YHR030C, strain SLT2, hits give low values 0.985 and 0.961 | locus YHR079C, strain IRE1 (second series), hits give low values 0.985 | locus YHR079C, strain IRE1, hits give low values 0.962 | locus YHR094C, strain hxt1, hits give low values 0.964 | locus YHR129C, strain ARP1, hits give low values 0.987 | locus YHR142W, strain chs7, hits give low values 1.03 | locus YHR200W, strain rpn10, hits give low values 0.984 | locus YIL066C, strain RNR3, hits give low values 0.994 | locus YIL073C, strain SPO22, hits give low values 0.949 | locus YIL125W, strain kgd1, hits give low values 0.975 | locus YIR030C, strain dcg1, hits give low values 0.99 | locus YJL092W, strain hpr5, hits give low values 1.02 | locus YJL095W, strain BCK1 (second series), hits give low values 1.03 | locus YJL095W, strain BCK1, hits give low values 0.982 and 0.975 | locus YJL115W, strain asf1, hits give low values 1.01 | locus YJL129C, strain trk1, hits give low values 1.03 | locus YJL134W, strain LCB3, hits give low values 0.992 | locus YJL154C, strain vps35, hits give low values 1.01 | locus YJL164C, strain tpk1, hits give low values 1.01 | locus YJL166W, strain qcr8, hits give low values 0.996 | locus YJL168C, strain set2, hits give low values 0.981 | locus YJL187C, strain SWE1 (second series), hits give low values 0.95 | locus YJL187C, strain SWE1, hits give low values 1.03 | locus YJR043C, strain POL32, hits give low values 0.987 | locus YJR066W, strain TOR1, hits give low values 0.928
